Screens: PubChem BioAssay, National Center for Advancing Translational Sciences (NCATS)
Sm TGR block = qHTS Assay for the Inhibitors of Schistosoma Mansoni Peroxiredoxins; Schistosoma mansoni thioredoxin glutathione reductase (TGR), Q962Y6; purified TGR, DTNB reduction, TNB absorbance 405 nm; Potency, µM (doses to about 114 µM), usual class: inhibitors; 360,000 tested, 3% active; also: nearly all actives have a fitted effect of over 60% in size
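TGR 20 nM + NADPH 100 uM (dispensed conc.), cpd preinc 15 min RT; start with NADPH (500 uM addition) then DTNB (15 mM addition). Kinetic TNB absorbance, 405 nm filter. Four-parameter Hill fit across titration.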
SARS PLpro yeast = qHTS of Yeast-based Assay for SARS-CoV PLP; S. cerevisiae expressing SARS-CoV PLpro, growth rescue; Potency, µM (series often up to 32.9 µM), usual class: activators; 330,000 tested, 0.19% active; AID 485353, 2010; calls by dose curve; also: nearly all actives have a fitted effect of over 55% in size
RE007 growth inh = qHTS Assay for Inhibitors of the HIV-1 protein Vpr. AID 651644, 2012. 360,000 tested, 0.21% active. S. pombe RE007 Vpr strain, BacTiter-Glo ATP luminescence, 24 h. Potency, µM (titrated, usually from 92.2 µM), hits mostly inhibitors; active = well fitted falling curve with a large enough effect; inconclusive = small, poorly fitted or top-dose-only effect; inactive = no such curve, though single readings can be large or run the other way; also: nearly all actives have a fitted effect of over 50% in size
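Fission yeast strain RE007, carrying one chromosomally integrated HIV-1 vpr copy, was seeded at OD 0.01 in PMG+AL medium with 23 nL pinned compound. After 24 h at 30 °C and 99% humidity, viability was read by BacTiter-Glo luminescence.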
NS1 inh = qHTS Assay for Inhibitors of Influenza NS1 Protein Function. Potency, µM (series often up to 46.1 µM). 270,000 tested, 0.4% active. AID 2326, 2010; calls by dose curve; also: actives are rising curves; nearly all actives have a fitted effect of over 50% in size
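Read-out: OD600 growth recovery of NS1-expressing budding yeast. Cells grown overnight at 30C in -URA glucose medium, washed, resuspended and diluted 1:100 in 2% galactose assay medium, pH 6.0. Same strain lacking NS1 served as positive control.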
LmPK inh = qHTS Assay for Inhibitors of Leishmania Mexicana Pyruvate Kinase (LmPK). Q27686. purified LmPK, Kinase-Glo ATP luminescence, 1 h. Potency, µM (highest dose often 57.5 µM), actives largely listed as inhibitors. 290,000 tested, 0.37% active. AID 1721, 2009
Target sequence (Q27686 whole entry, looked up): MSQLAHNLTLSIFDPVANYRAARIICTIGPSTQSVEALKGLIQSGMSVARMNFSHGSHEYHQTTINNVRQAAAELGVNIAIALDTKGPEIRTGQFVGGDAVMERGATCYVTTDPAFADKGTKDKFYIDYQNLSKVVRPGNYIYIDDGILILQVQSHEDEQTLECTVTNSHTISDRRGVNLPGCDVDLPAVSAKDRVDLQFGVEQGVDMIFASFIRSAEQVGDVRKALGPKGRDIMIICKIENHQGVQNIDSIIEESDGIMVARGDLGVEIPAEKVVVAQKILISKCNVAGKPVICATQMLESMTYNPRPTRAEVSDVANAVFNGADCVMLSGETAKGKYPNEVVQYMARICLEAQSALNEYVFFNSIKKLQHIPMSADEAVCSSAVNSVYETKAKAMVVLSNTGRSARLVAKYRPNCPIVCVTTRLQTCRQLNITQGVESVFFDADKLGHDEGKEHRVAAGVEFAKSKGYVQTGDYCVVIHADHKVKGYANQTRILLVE
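Pyruvate kinase activity monitored as ATP production (luciferase luminescence). Conditions: 0.1 nM enzyme, 0.5 mM PEP, 0.1 mM ADP, 1 h, RT; normalized against uninhibited and no-enzyme wells.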
TbPYK inhibitor = qHTS of Trypanosoma Brucei Inhibitors; pyruvate kinase (Trypanosoma brucei), Q57TT1; TbPYK enzyme, Kinase-Glo Plus ATP luminescence, 45 min; Potency, µM (series often up to 76.8 µM), hits mostly inhibitors; 410,000 tested, 0.12% active; AID 624173, 2012; also: nearly all actives have a fitted effect of over 50% in size
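Glycolytic pyruvate kinase of T. brucei was incubated with substrate, test compound and 130 uM ADP for 45 minutes at room temperature. Luminescent Kinase-Glo Plus signal was measured after 10 minutes.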
Numbers stand for hits; i = inactive; ? = inconclusive; nt = no result given. A selection: hits, their analogues and other compounds. The true share with any hit is near 3.3%. Unless noted, calls follow the shape of the dose curve; as a rule, active = well fitted curve in the direction sought with a large enough effect; inconclusive = small, poorly fitted or top-dose-only effect, or another doubt; inactive = no such curve, though single readings can be large; an effect the other way counts as inactive or inconclusive.

SMILES	Sm TGR block	SARS PLpro yeast	RE007 growth inh	NS1 inh	LmPK inh	TbPYK inhibitor
Cc1ccc(CNC(=O)C2c3ccccc3C(=O)N3CCc4ccccc4C23)o1 (stereo not drawn)	5.62µM	i	i	i	i	?
O=C(O)CCc1ccc(-c2ccccc2)n1Cc1ccco1	32µM	i	i	i	i	i
CCOc1ccccc1NC(=O)c1c(NCc2ccc(C)o2)sc2c1CCC(C)C2 (stereo not drawn)	i	nt	nt	nt	nt	i
CS(=O)(=O)c1ccc(Cl)c(NC(=O)CCl)c1	6.3µM	i	i	nt	i	i
O=C(NC(=S)Nc1ccc(N2CCOCC2)cc1)c1cncc(Br)c1	13µM	i	i	i	i	i
O=C(O)/C=C/C(=O)N(CC1CCCO1)C1CC(=O)N(c2c(Cl)cccc2Cl)C1=O (stereo not drawn)	40µM	i	i	i	i	i
c1coc(-c2nc(-c3ccncc3)no2)c1	i	i	i	i	22.4µM	i
COc1ccc(C2=CC(=O)OC3(CCCCC3)O2)cc1	i	i	i	i	i	i
Cc1cccc(N2CCN(C(=O)Cn3ncc4c3-c3cc(C)ccc3OC4)CC2C)c1 (stereo not drawn)	i	nt	nt	nt	nt	i
CCc1ccccc1NC(=O)CCNS(=O)(=O)c1ccc2c(c1)CCCC(=O)N2	i	nt	nt	nt	nt	i
C[C@H](CCCC/C=C/C(=O)O)O[C@@H]1O[C@@H](C)[C@H](O)C[C@H]1O	56µM	i	i	nt	nt	i
CCSc1cc(C2C(C#N)=C(N)OC(C)=C2C(=O)OC)c(C)o1 (stereo not drawn)	25µM	i	?	i	i	i
CCCCNC(=O)CS(=O)Cc1nc(-c2cccc(Cl)c2)oc1C (stereo not drawn)	32µM	i	i	i	i	i
O=S(=O)(c1ccc(-n2cnnn2)cc1)N1CCN(c2cccc(C(F)(F)F)c2)CC1	i	nt	nt	nt	nt	i
c1nc(SSc2ncnc3nc[nH]c23)c2[nH]cnc2n1	nt	nt	i	nt	nt	3.5µM
Cc1ccc(NC(=O)CCl)c(C)c1	25µM	i	i	i	i	i
NC(=O)C1(N2CCCCC2)CCN(C2CC(=O)N(Cc3cccs3)C2=O)CC1 (stereo not drawn)	50µM	i	i	i	i	i
Cc1c(O)nc(SC2CC(=O)N(c3ccccc3)C2=O)[nH]c1=O (stereo not drawn)	?	nt	i	i	i	i
COc1ccc2c(c1)Sc1ccccc1N2	22.4µM	i	?	nt	i	i
O=C(NCCc1ccc(O)c(O)c1)C1COc2ccccc2O1 (stereo not drawn)	4.5µM	i	i	i	i	?
O=C(Nc1cccc(S(=O)(=O)NC2=NCCC2)c1)c1cc(-c2ccco2)nc2ccccc12	18µM	i	i	i	i	i
Cc1cc(C)c(NC(=O)Cn2c(=O)n(CC3CCCO3)c(=O)c3ccccc32)c(C)c1 (stereo not drawn)	i	nt	nt	nt	nt	i
CCC(=O)Nc1ccc(C(=O)Cn2ncc(Cl)c(Cl)c2=O)cc1	2.8µM	i	i	i	i	i
COC(=O)c1ccc(C(c2c(N)n(Cc3ccccc3)c(=O)n(C)c2=O)N2CCOCC2)cc1 (stereo not drawn)	22.4µM	i	i	i	i	i
Oc1ccccc1/C=N/Nc1nccnc1Cl	i	i	?	i	16µM	i
SMILES	Sm TGR block	SARS PLpro yeast	RE007 growth inh	NS1 inh	LmPK inh	TbPYK inhibitor
C/C(CC/C(C)=N/O)=N/O	nt	nt	nt	i	nt	nt
CCOC(=O)C(NC(=O)CC)(Nc1ccccc1)C(F)(F)F (stereo not drawn)	i	i	i	i	i	i
CCC(C)(C)n1nnnc1C(c1cc2cccc(C)c2[nH]c1=O)N1CCCC1 (stereo not drawn)	10µM	i	i	i	i	i
Cc1cc(C)c(-n2c(C)cc(/C=C3/NC(=O)NC3=O)c2C)c(C)c1	i	i	i	i	i	i
CCc1oc(C(=O)O)cc1CN(CC)CC	i	nt	i	i	i	i
Cc1ccc(C(=O)Nc2ccc3c(c2)N(C)C(=O)c2ccccc2S3)cc1	i	nt	nt	nt	nt	i
